In all, about 47,000 compounds went through this assay and about 330 (0.7%) were called active. The sample holds actives, similar compounds and a random draw of the others, so the mix is not that of the screen. Unmarked numbers belong to inactive results. Rule as the data show it: active = inhibition above about 30%; inactive = the rest.
target: OTU domain-containing protein 3 (Homo sapiens) (UniProt Q5T2D3); assay: inhibitors of human OTUD3 deubiquitinase (AID 1645858); conditions: purified OTUD3, Ub-rhodamine fluorescence, 2 h; at 25 µM; stronger effect = higher value
Sequence (Q5T2D3 whole entry, looked up, the tested form may be a part): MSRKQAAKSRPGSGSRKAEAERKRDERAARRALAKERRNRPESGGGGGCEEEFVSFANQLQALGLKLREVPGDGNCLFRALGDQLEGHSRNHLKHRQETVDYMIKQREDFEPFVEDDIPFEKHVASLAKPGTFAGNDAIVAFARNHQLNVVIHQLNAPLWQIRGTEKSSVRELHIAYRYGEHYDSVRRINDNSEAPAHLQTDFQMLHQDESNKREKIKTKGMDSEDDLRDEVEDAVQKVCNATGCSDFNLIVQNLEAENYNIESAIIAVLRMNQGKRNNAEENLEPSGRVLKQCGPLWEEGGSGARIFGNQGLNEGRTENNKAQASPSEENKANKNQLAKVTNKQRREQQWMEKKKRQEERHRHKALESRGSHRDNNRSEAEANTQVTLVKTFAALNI

| SMILES | inhibition |
| --- | --- |
| CCCCCCSc1ncnc2c1sc1nc(-c3ccccc3)c3c(c12)CC(C)(C)OC3 | -6.83% |
| O=C(Cn1cccc(-c2nc(-c3ccccc3)no2)c1=O)Nc1ccccc1F | 6.4% |
| O=C(CNS(=O)(=O)/C=C/c1ccccc1)N1CCCC(c2nc3ccccc3s2)C1 (stereo not drawn) | -13.9% |
| COc1ccc(N2CC(c3nnc(NC(=O)CCc4ccccc4)s3)CC2=O)cc1 (stereo not drawn) | 17.9% |
| C[C@@H]1CC[C@H]2C(CN3CCN(C)CC3)C(=O)O[C@]23[C@H]1CC[C@@]1(C)O[C@@H]31 (stereo partly drawn) | 4.7% |
| COc1cccc(-n2c(=O)c(C(=O)NC(C)c3ccccc3)c(O)c3cccnc32)c1 (stereo not drawn) | 1.53% |
| N#CCCN(C(=O)c1cc2c(s1)-c1ccc(Cl)cc1S(=O)(=O)C2)c1ccccc1 | -4.41% |
| Cc1c(Cl)ccc2sc(N(Cc3ccncc3)C(=O)c3ccco3)nc12 | -4.28% |
| O=C(NCCc1ccccc1)c1ccc2c(=O)nc3c(-c4ccccc4F)n[nH]n3c2c1 | -7.12% |
| c1ccc(-c2ccc(NCc3ccc4c(c3)OCO4)nn2)cc1 | 43.5% (active) |
| CCN1CCC(n2c(C(F)(F)F)nc3c(OC)cccc32)CC1 | 5.17% |
| CC(C)CNC(=O)C1CCN(c2cncnc2N2CCOCC2)CC1 | 0.599% |
| CCc1cc(C(=O)NCc2ccccc2)nc2ccnn12 | -0.736% |
| COc1ccc(-c2ocnc2C(=O)NCc2ccc(OC)c(OC)c2)cc1 | -9.98% |
| Cc1ccc(NC(=O)N2CCC(CC(=O)N3CCCCC3)CC2)cc1 | -0.189% |
| C#CCOc1ccc2ccccc2c1CN1CCc2ccccc2C1 | 14.8% |
| CCC(Oc1ccccc1)C(=O)NCc1ccc2c(c1)OCO2 (stereo not drawn) | 9.11% |
| Cc1ccc(NC(=O)C2CCN(S(=O)(=O)c3cnc[nH]3)CC2)cc1Cl | -2.32% |
| Cc1cccc(Nc2cccc(C3CCCN3C(=O)c3cccnc3)n2)n1 (stereo not drawn) | -0.95% |
| COc1cccc(NC(=O)C2Cc3ccccc3N2C(=O)c2ccccc2)c1 (stereo not drawn) | 12% |
| CC(C)=CCC/C(C)=C\Cc1c(O)cc(C)c(C=O)c1O | -3.19% |
| COC(=O)c1cc(S(=O)(=O)Nc2ccc(NC(=O)c3ccccc3)cc2)ccc1Cl | 2.44% |
| Cc1occc1C(=O)Nc1cc(-c2ccc(F)cc2)nn1C | -0.358% |
| O=C(c1ccncc1)N1CC[C@@H]2CN(Cc3cccc(Cl)c3)S(=O)(=O)[C@@H]2CC1 | 2.12% |
| Clc1cc2nc(N3CCN(c4ccccn4)CC3)c3nncn3c2cc1Cl | 44.6% (active) |
| Cc1noc(-c2cccn(Cc3cc(F)ccc3F)c2=O)n1 | 5.03% |

| SMILES | inhibition |
| --- | --- |
| O=C(NCc1ccc(F)cc1)C1CCc2nc(N3CCCCC3)ncc2C1 (stereo not drawn) | 1.53% |
| Cc1noc(C)c1C1CCCN1S(=O)(=O)c1cccc(Cl)c1 (stereo not drawn) | 0.263% |
| Cc1cc(CN2CC[C@H]3[C@H]2CCN3S(C)(=O)=O)oc1C | -12% |
| O=C(CSC1=NC2(CCCCC2)Nc2ccccc21)Nc1cccc(F)c1 | -11.6% |
| Cc1nn(CC(C)C)c(C)c1CC(=O)N1CCCC1c1cnn(C)c1 (stereo not drawn) | -0.626% |
| N#Cc1c(N)nc2c(c1N)CC(C(F)(F)F)O2 (stereo not drawn) | -4.36% |
| CC(C)(C)C(=O)c1cn(CC(=O)N2CCc3ccccc3C2)c2ccccc12 | 0.535% |
| COc1c(O)c2c(=O)cc(OC)c3c4c(OC)cc(=O)c5c(O)c(OC)c(CC(C)OC(=O)c6ccccc6)c(c(c1CC(C)OC(=O)Oc1ccc(O)cc1)c23)c54 (stereo not drawn) | -24.8% |
| CCCCC1CCC(C(=O)N2CCC(C3(C)NC(=O)NC3=O)CC2)CC1 (stereo not drawn) | 5.45% |
| CCS(=O)(=O)N1C[C@H]2CN(Cc3ccccc3Cl)C[C@H]2C1 | -1.12% |
| O=C(Nc1ccc(Cl)c(Cl)c1)C1C2C=CC3(O2)C1C(=O)N(CCCN1CCN(Cc2ccccc2)CC1)C3C(=O)NC1CCCCC1 (stereo not drawn) | -13.9% |
| CS(=O)(=O)c1ccc(C(=O)Nc2ccccc2-c2ccccc2)cc1 | 11.2% |
| COCCN(C(=O)CCC(=O)Nc1ccccn1)C(C(=O)NCC1CCCO1)c1ccc(C)cc1 (stereo not drawn) | 12.3% |
| COc1cc(C2c3[nH]c4ccccc4c3C[C@@H]3C(=O)N(CCC4=CCCCC4)CC(=O)N23)cc(OC)c1OC (stereo partly drawn) | -46.8% |
| Cc1cccc(Nc2nccnc2C2CCCN2C(=O)c2ccnnc2)n1 (stereo not drawn) | 10.1% |
| COc1ccc(Cl)cc1C(=O)NCC(c1ccsc1)N1CCOCC1 (stereo not drawn) | -5.99% |
| CCNC(=O)CCc1nc2c(C)nn(-c3ccccc3)c2n(CC)c1=O | 9.41% |
| Cc1nn(-c2ccc(F)cc2F)c2c1C(C(=O)c1cc3ccccc3o1)CC(=O)N2 (stereo not drawn) | -3.81% |
| Cc1cc(O)c(=O)cc2c1C[C@H]1CC(C)(C)/C=C/C[C@@]3(C)Oc4cc(=O)c(O)cc(C)c4C[C@@H]3C[C@H](O)[C@]1(C)O2 | 33.2% (active) |
| FC(F)(F)c1cc(N2CCCCC2)nc(-c2ccccn2)n1 | -3.6% |
| Cc1ccc(S(=O)(=O)N2CCC3(CC2)OC(C(=O)NCC(C)C)Cn2ccnc23)cc1 (stereo not drawn) | -3.62% |
| O=C1NC2(CCN(C(=O)NCc3ccccc3)CC2)Nc2c(Cl)cccc21 | -5.72% |
| Cc1cc(C)c2nc3c(cc2c1)CN(Cc1ccco1)C(=O)O3 | 19.2% |
| CC(=O)c1ccc(NC(=O)CSc2ncnc3c2cnn3-c2ccc(C)cc2C)cc1 | -0.915% |
| COc1ccc(NC(=O)Cn2ncc3cccn3c2=O)cc1 | -2.63% |
| COC(=O)c1ccc(NC(=O)CSc2nnc(C(C)Oc3ccccc3)n2C)cc1 (stereo not drawn) | -2.47% |

| SMILES | inhibition |
| --- | --- |
| CCC(=O)Nc1nc2cc(NC(=O)c3ccc(OC)cc3)ccc2s1 | 17.4% |
| COc1ccccc1C(=O)Nc1ccc(N(c2ccccc2)C(C)C)cc1 | 2.72% |
| Cc1ccc(S(=O)(=O)c2cn(CC(=O)NC3CCCC3)c3nc(C)ccc3c2=O)cc1 | -8.29% |
| Cc1nnc(OCC(=O)Nc2ccc(OC(F)(F)F)cc2)c2ccccc12 | 35.8% (active) |
| CC1(C)Cc2c(c(-c3ccco3)nc3sc4c(SCCCc5ccccc5)ncnc4c23)CO1 | 33.5% (active) |
| CC(C)C(NS(=O)(=O)c1ccccc1)C(=O)OCC(=O)Nc1cc([N+](=O)[O-])ccc1F (stereo not drawn) | 6.16% |
| Cc1cc(C)n(CCCNS(=O)(=O)c2ccc(C(C)(C)C)cc2)n1 | -3.74% |
| COc1ccccc1CCN[C@H]1CS(=O)(=O)C[C@@H]1S(=O)(=O)c1ccccc1 | 2.36% |
| Cn1cc(C(=O)N2CCCCC2c2nc(N)ncc2-c2ccccc2)ccc1=O (stereo not drawn) | -2.37% |
| Cc1ccc(S(=O)(=O)NCCc2nnc3ccc(SCC(=O)NCc4ccc5c(c4)OCO5)nn23)cc1 | 11.1% |
| CC(C)c1cc(C2CCCN2C(=O)Cc2ccc(F)cc2)no1 (stereo not drawn) | 2.85% |
| Cc1ccccc1S(=O)(=O)NCc1nc2cccnc2n1C1CC1 | -1.25% |
| O[C@H]1[C@H](O)[C@H](Oc2cccc(F)c2)CC[C@H]1NCc1ccncc1 | 15.2% |
| Cc1ccc(S(=O)(=O)c2cnc3ccccc3c2N2CCC3(CC2)OCCO3)cc1 | 1.24% |
| O=C(NC1CCN(Cc2ccccc2)CC1)c1cc2cn(C3CC3)cc2s1 | -34.6% |
| O[C@H]1[C@H](NCc2cnc3ccccc3c2)[C@@H](c2cncnc2)C[C@H]1O | -7.7% |
| CCc1nnc(-c2ccc(=O)n(CC(=O)N3CCN(C(C)C)CC3)c2)o1 | -5.08% |
| CCC(=O)N(C)CCc1noc(-c2[nH]c3ccc(C)cc3c2C)n1 | -11.5% |
| Cc1coc2c(C)c3oc(=O)c(CC(=O)N4CC[C@@]5(O)CCCC[C@H]5C4)c(C)c3cc12 | -9.33% |
| Cc1cccc(-c2c3c(=O)n(C)c(=O)n(C)c3cn2Cc2ccc(F)cc2)c1 | -12.7% |
| C=C1CCC2[C@](C)(CCC[C@]2(C)C(=O)OC)[C@H]1CCc1ccoc1CNCC(=O)O (stereo partly drawn) | -1.63% |
| Clc1ccc(CNC2CCN(Cc3ccccc3)C2)cc1Cl (stereo not drawn) | 5.2% |
| Cc1cc(-c2ccc(S(=O)(=O)Nc3cccc(CN4CCCC4)c3)s2)n[nH]1 | -13.6% |
| CC(Oc1ccccc1)C(=O)Nc1ccc(-c2cn3cccnc3n2)cc1 (stereo not drawn) | 4.02% |
| Cc1ccccc1C(=O)N1CCC2(CC1)c1ncc(-c3cccnc3)n1CCN2C | -6.54% |
| Cc1nc(-c2ncc[nH]2)cc(C2CCCCN2S(=O)(=O)N(C)C)n1 (stereo not drawn) | -4.61% |

| SMILES | inhibition |
| --- | --- |
| Cc1nn(-c2ccccn2)c2ncc(C(=O)c3cc(F)ccc3O)cc12 | -3.93% |
| NC(=O)CC[C@H](NC(=O)[C@@H]1CCCN1C(=O)[C@H](Cc1ccccc1)n1c(=O)[nH]c2ccccc2c1=O)C(=O)O | -2.35% |
| CN(C(=O)COc1ccc(C(N)=O)cc1)C1CCCCC1 | -6.97% |
| COCCn1cc2c3c(cccc31)CN(C(=O)c1cnccn1)CC2 | -12.8% |
| Cn1cc(C2CCCN2C(=O)c2ccc(-n3cccn3)nc2)cn1 (stereo not drawn) | -5.62% |
| CCC(C)C1NC(=O)C(Cc2ccc(O)cc2)NC(=O)C(CCC(N)=O)NC(=O)C2CCCN2C(=O)C(C(C)C)NC(=O)C(CCC(=O)O)NC(=O)C(C(C)O)NC(=O)C(NC(=O)C(CCCN)NC(=O)C(CCC(=O)O)NC(=O)CCCCCCCCCCCCCC(C)C)Cc2ccc(cc2)OC1=O (stereo not drawn) | 5.05% |
| O=C(O)CC1(CC(=O)Nc2ccc(Oc3ccccc3)cc2)CCCC1 | 15.9% |
| Nc1c(C(=O)CN2CCc3ccccc32)c(=O)[nH]c(=O)n1C1CC1 | -63.2% |
| O=C1C(O)=C(c2ccc(O)c(O)c2)C(=O)C(O)=C1c1ccccc1 | 73.3% (active) |
| CC(=O)N[C@@H]1C[C@H](c2cccc(F)c2)O[C@@H]2CCC[C@@H]12 | -4.95% |
| O=C(Cn1c(=O)n(Cc2ccc3c(c2)OCO3)c(=O)c2ccccc21)NCc1ccco1 | 0.529% |
| Cc1cc(Cl)ccc1NC(=O)c1ccc(=O)[nH]c1 | -2.31% |
| CCCc1cc(=O)[nH]c2nnc(SCC(=O)N(CC)CC)n12 | -0.85% |
| CSc1ncnc2c1sc1nc(-c3ccccc3)c3c(c12)CC(C)(C)OC3 | 7.31% |
| Cc1ccccc1CNC(=O)c1cn(C)nc1S(=O)(=O)N1CCC(C)CC1 | 1.12% |
| COc1ccccc1N1CCN(C(=O)CSCc2ccccc2C)CC1 | -10.5% |
| O=C(NC(C(=O)N1CCCc2ccccc21)c1ccccc1)c1cnccn1 (stereo not drawn) | 14.1% |
| CCN1C(=O)COc2cc(-c3noc(C(=O)N4CCN(c5ccccc5)CC4)n3)ccc21 | 5.26% |
| CC(Sc1ncnc2ccccc12)C(=O)NCc1ccc2c(c1)OCO2 (stereo not drawn) | 12.8% |
| O=C(COc1cccc2ccc(N3CCC(Cc4ccccc4)CC3)nc12)Nc1cccc(F)c1 | 21.8% |
| O=C(Cc1cc(=O)oc2cc(O)ccc12)N1CC[C@@]2(O)CCCC[C@H]2C1 | 1.08% |
| CC(=O)N1CCc2c([nH]c3ccccc23)C1 | -0.00325% |
| Clc1ccc2[nH]c3c(ccc4c5cc(Cl)ccc5[nH]c43)c2c1 | 3.62% |
| Cc1nccc(N2CCC(Cc3cncc(-c4cnc(C)n4C)n3)C2)n1 (stereo not drawn) | 3.33% |
| COc1ccc(CC2c3cc(OC)c(OC)cc3CCN2C(=O)c2ccc(C)c(Cl)c2)cc1OC (stereo not drawn) | 1.03% |
